Measured values taken from PubChem BioAssay (NCATS).
Inconclusive results are not listed. A number with no mark means an inactive call. Active and inactive are the calls of the source. Calls come from the whole dose curve; as a rule, active = well fitted cell-killing curve with a large enough effect; inconclusive = small, poorly fitted or top-dose-only effect, or effect the other way; inactive = flat fitted curve, though single readings scatter.

Assay: MultiTox-Fluor Cytotoxicity Assay - LYMP1-002 - Live Cells (AID 955)
Settings: LYMP1-002 lymphoblastoid live-cell protease fluorescence viability; series mostly up to 46.1 µM; viability change, negative = cytotoxic: at the top concentration
Source text: NIH Chemical Genomics Center [NCGC]
NIH Molecular Libraries Screening Centers Network [MLSCN]
National Institutes of Environmental Health Sciences [NIEHS]
National Toxicology Program [NTP]
We have developed a 1536-well cell-based assay for quantitative high throughput screening (qHTS) against a number of cell lines to determine in vitro cytotoxicity of small molecules. This particular assay uses a human lymphoblastoid cell line (LYMP1-002) purchased from Coriell Institute.
NCGC Assay Protocol Summary:
The MultiTox-Fluor Cytotoxicity Assay (Promega) is a homogeneous method to simultaneously measure the relative number of live and dead cells in culture by detecting changes in cell membrane integrity. There are two fluorogenic peptide substrates in the assay reagent. Viable cells are determined when the cell-permeant substrate (GF-AFC) enters the cell and is cleaved by protease from live cells resulting in liberated fluorophore. This live-cell protease activity restricted to viable cells is proportional to cell number. The dead cells are determined by using fluorogenic cell-impermeant peptide substrate (bis-AAF-R110) which cleaved by dead cell proteases leaking from damaged cell membrane.
Using the MultiTox-Fluor Cytotoxicity Assay, the relative number of live cells was measured in the lymphoblastoid cell line with complete culture medium following compound treatment for 16 hours. The assay was performed in opaque black Kalypsys 1536-well plates. In the screen, tetraoctylammonium bromide was used as positive control. Library compounds were measured for their ability to cause acute toxicity in the cell line, as reflected by a decrease in live cell protease activity, in a concentration-dependent manner. […] AC50 values were determined from concentration-response data modeled with the standard Hill equation.
qHTS protocol for MultiTox-Fluor Cytotoxicity assay
[Step] [Parameter] [Value] [Description]
1. Reagent; 5 uL; 2500 lymphoblastoid cells/well
2. Time; 5 hr; 37 C incubation
4. Controls; 23 nL; Tetraoctylammonium bromide 6.4pM to 92 uM
5. Time; 16 hr; 37 C incubation
6. Reagent; 5 uL; MuliTox-Fluor Assay reagent
7. Time; 60 min; Room Temperature
8. Detection; live-cell fluorescence (Ex/Em=405/510); EnVision plate reader
Keywords: cell viability, cytotoxicity, lymphoblastoid cell line, fluorescence, NTPHTS, NTPHTS_NCGC, NIEHS, EPA, DSSTox, MLSMR, MLSCN, NIH Roadmap, qHTS, NCGC
% is set by controls: 0 for no effect and ±100 for the full control effect; potency is the fitted concentration of half-maximal effect.

Row | Compound | viability change, negative = cytotoxic [%] | Potency
1 | CC[C@H](C)C(=O)O[C@H]1C[C@@H](C)C=C2C=C[C@H](C)[C@H](CC[C@@H]3C[C@@H](O)CC(=O)O3)[C@H]21 | -10.6 | –
2 | CC(=O)[C@H]1CC[C@H]2[C@@H]3CCC4=CC(=O)CC[C@]4(C)[C@H]3CC[C@]12C | – | inactive
3 | NC(N)=NC(N)=NCCc1ccccc1 | 0.633 | –
4 | O=C(O)c1cc(=O)[nH]c(=O)[nH]1 | 6.7 | –
5 | O=C(N[C@H](CO)[C@H](O)c1ccc([N+](=O)[O-])cc1)C(Cl)Cl | -0.508 | –
6 | Cc1ccnc2c1NC(=O)c1cccnc1N2C1CC1 | -8.11 | –
7 | Cc1nnc(NS(=O)(=O)c2ccc(N)cc2)s1 | 6.18 | –
8 | CN(C)c1ccc(C(=C2C=CC(=[N+](C)C)C=C2)c2ccc(N(C)C)cc2)cc1 | – | 10 µM (active)
9 | NNC(=O)c1ccncc1 | -0.384 | –
10 | Cc1cc(NS(=O)(=O)c2ccc(N)cc2)no1 | -10.3 | –
11 | Cc1noc(NS(=O)(=O)c2ccc(N)cc2)c1C | -6.6 | –
12 | C[C@]12C=CC(=O)C=C1CC[C@@H]1[C@@H]2C(=O)C[C@@]2(C)[C@H]1CC[C@]2(O)C(=O)CO | -3.37 | –
13 | CCc1cc(C(N)=S)ccn1 | 7.68 | –
14 | COc1ccc2cc3[n+](cc2c1OC)CCc1cc2c(cc1-3)OCO2 | -10.8 | –
15 | Cc1ncc([N+](=O)[O-])n1CCO | -9.48 | –
16 | N=C(N)c1ccc(OCCCCCOc2ccc(C(=N)N)cc2)cc1 | -20.4 | –
17 | CC1=NN(c2ccccc2)C(=O)C1 | 3.51 | –
